# Screening results as filed in PubChem BioAssay.
# An excerpt weighted towards active compounds, which were near 6.5% of everything screened.
# Vaccinia Venus: qHTS for Stage-Specific Inhibitors of Vaccinia Orthopoxvirus: Venus Reporter Primary qHTS. Vaccinia virus Venus reporter expression, fluorescence. Potency, µM (highest dose often 36.5 µM), inactives show at the top dose activity change, negative = inhibition, usual class: inhibitors. 330,000 compounds, 0.46% hits; calls by dose curve; tested in A549 cells; further: potency means the concentration at half of the fitted maximal effect; nearly all actives have a fitted effect of over 30% in size
# Marburg entry inh: qHTS for inhibitors of binding or entry into cells for Marburg Virus; 300,000 compounds, 1.8% hits; Marburg virus pseudotyped entry inhibition, cell reporter; Potency, µM (doses to about 37.8 µM), for the others: at the top dose activity change, negative = inhibition, actives largely listed as inhibitors; calls by dose curve; tested in HEK293 cells; further: potency means the concentration at half of the fitted maximal effect
# Vaccinia mCherry: qHTS for Stage-Specific Inhibitors of Vaccinia Orthopoxvirus: mCherry Reporter Primary qHTS; Vaccinia virus mCherry reporter infection, fluorescence; Potency, µM (titrated, usually from 36.5 µM), inactives show at the highest dose activity change, negative = inhibition, hits mostly inhibitors; 310,000 compounds, 0.63% hits; calls by dose curve; tested in A549 cells; further: potency means the concentration at half of the fitted maximal effect; nearly all actives have a fitted effect of over 35% in size
# Lassa entry inh: qHTS for Inhibitors of binding or entry into cells for Lassa Virus | 300,000 compounds, 1.2% hits | Lassa virus pseudotype entry inhibition, cell reporter | Potency, µM (series often up to 37.9 µM), for inactives: at the highest dose activity change, negative = inhibition, most hits filed as inhibitors | AID 540256, 2011; calls by dose curve; tested in HEK293 cells; further: potency means the concentration at half of the fitted maximal effect; nearly all actives have a fitted effect of over 50% in size
# FMDV inh: High Throughput Screening for Foot and Mouth Disease Virus Antivirals; Potency, µM (doses to about 57.9 µM), inactives show at the highest dose activity change, negative = inhibition, most hits filed as inhibitors; 410,000 compounds, 1.2% hits; FMDV antiviral cell-based qHTS; AID 1159524, 2015; calls by dose curve; tested in HEK293T cells; further: read-out not given here; potency means the concentration at half of the fitted maximal effect; nearly all actives have a fitted effect of over 45% in size
# HCMV inh: qHTS Assay for inhibitors of the human cytomegalovirus (HCMV) | HFF cells, HCMV-luciferase reporter, 72 h; hits give low values | activity change, negative = inhibition, % at 57.5 µM | 410,000 compounds, 4.5% hits | AID 1259415, 2018; in the data active means activity change below about -60%; inconclusive means no clear call, values can overlap the other calls; inactive means above about -39%
#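 Two-dose cell screen: HFF monolayers treated with compounds and infected with luciferase-expressing HCMV at 1 PFU/cell, 72 h at 37C, then lysed for luciferase measurement.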
# Numbers without * were called inactive; i = inactive; ? = inconclusive; . = no result given; [ ] = remark or other dose. On the % scale 0 is the no-effect control and ±100 the full control effect.
SMILES,Vaccinia Venus,Marburg entry inh,Vaccinia mCherry,Lassa entry inh,FMDV inh,HCMV inh
Cc1ccc(C(=O)Nc2nnc(S(=O)(=O)N3CCc4ccccc43)s2)cc1,-11%,.,-12%,4%[46.1 µM],-7%,4
CC(=O)N1CCN(c2ccc(NC(=O)c3ccc4c(c3)OCCO4)cc2)CC1,-12%,20%,i,18%,.,-23
Cc1ccc(NS(=O)(=O)c2cc(NC(=O)C(C)Oc3ccccc3)ccc2C)c(C)c1 (stereo unspecified),-28%,4.6µM*,-18%,?,13%,-7
CC1(C)Cc2c(sc(NC(=O)c3ccccc3)c2C(=O)O)CO1,-22%,?,-5%,?,9%,66
C[C@H](CO)N1C[C@H](C)[C@@H](CN(C)S(=O)(=O)c2ccc(F)cc2)Oc2ccc(NC(=O)Nc3ccccc3)cc2C1=O,-19%,.,-7%,.,0%,-9
CCCCC(=O)OC1CCC2C3CCc4cc(O)ccc4C3CCC12C (stereo unspecified),-16%,.,-9%,.,-16%,?
Cc1ncc2c(c1CNC(=O)c1ccc3c(c1)OCO3)CCN(C(=O)c1cn3ccccc3n1)C2,5%,.,-10%,.,-1%,.
O=S(=O)(NCCc1csc2nc(-c3ccccc3)nn12)c1ccc(Oc2ccccc2)cc1,-26%,.,-22%,?,-9%,-67*
CCN(CC)S(=O)(=O)c1cc(-c2nnc(Nc3ccc(OC)c(C(N)=O)c3)c3ccccc23)ccc1C,?,.,?,?,?,-65*
N#CC(C#N)=C(Nc1ccccc1)c1ccccc1,-1%,17%[46.1 µM],i,-17%,-30%,-3
c1ccc(CCn2c3ccccc3c3nnc(SCc4ccc5nonc5c4)nc32)cc1,7%,3.3µM*,-20%,5.8µM*,?,-81*
CCOC(=O)c1ccccc1OCc1cc(C2Nc3ccccc3C(=O)N2c2cccc3ccccc23)ccc1OC (stereo unspecified),-3%,.,38%,.,.,.
O=C(/C=C/c1ccccc1)Nc1cccc(C(=O)O)c1,-6%,.,-11%,.,10µM*,49
Cc1ccc(C(=O)c2coc3ccc(O)c(CN4CCN(C)CC4)c23)cc1,.,23µM*,.,-17%,-20%,19
Cc1nn(S(=O)(=O)c2ccc(C(C)(C)C)cc2)c(C)c1S(=O)(=O)N1CCCCCC1,-5%,.,-6%,9%[46.1 µM],0%,-8
NC(c1csc(Nc2ccc(C(F)(F)F)cn2)n1)C1CCCCC1 (stereo unspecified),?,.,?,.,-28%,-102*
Cc1ccc(C)c(OCC(=O)Nc2ccccc2C(=O)NC2CC2)c1,-10%,-1%[46.1 µM],-6%,-1%[46.1 µM],-1%,-12
CCCCOCC1CN(CCCC)S(=O)(=O)c2c(cccc2Sc2ccc(OC)c(OC)c2)O1 (stereo unspecified),.,.,.,.,.,16
Cc1cccn2c(=O)c(C(=O)NCCc3ccccc3)cnc12,-5%,.,-2%,?,-20%,45
CCCC(=O)N(c1ccc2oc(C)c(C(C)=O)c2c1)S(=O)(=O)c1ccc(CC)cc1,?,.,?,?,?,-93*
COc1ccccc1C(=O)N(CCN(C)C)c1nc2cc(C)cc(C)c2s1,.,.,.,.,-17%,-21
CCN(CC)CCOc1ccc2c(c1)C(=NO)c1cc(OCCN(CC)CC)ccc1-2,3.5µM*,2.6µM*,8.9µM*,10µM*,.,23
COc1cc(CNCc2cc3ccc(F)cc3nc2N2CCOCC2)cc(OC)c1OC,33%,.,-3%,.,0%,.
FC(F)(F)c1nc(N2CCCC2)ncc1-c1nnnn1-c1ccc(Cl)cc1,?,?,?,?,?,-65*
COc1cc(SC)ccc1C(=O)Nc1cccc(C)n1,-18%,10µM*,i,8.9µM*,-27%,30
SMILES,Vaccinia Venus,Marburg entry inh,Vaccinia mCherry,Lassa entry inh,FMDV inh,HCMV inh
COc1ccc(/C=N/NC(=S)NCc2ccccc2)cc1OC,-12%,23%,-8%,?,-13%,25
Cc1ccc(C)c(NC(=O)c2ccc3c(c2)N(Cc2ccc(F)cc2)C(=O)CS3=O)c1 (stereo unspecified),-13%,2.6µM*,-13%,?,-19%,?
COc1cccc(NC(=O)C(=O)NCCCn2ccnc2)c1,10%,-9%[46.1 µM],9%,20%,45%,-64*
Cc1ccc(-n2ncc3c(Nc4cccc(C(F)(F)F)c4)ncnc32)cc1C,-4%,.,-10%,?,-5%,-65*
CN(Cc1ccco1)Cc1ccc(O)c2ncccc12,.,.,.,.,2%,.
CC1=NN(c2nc(-c3ccc(C)cc3)cs2)C(=O)C1N=Nc1ccccc1O (stereo unspecified),438%,?,1%,?,-21%,-102*
CCSc1nnc(NC(=O)NCC(F)(F)F)s1,-3%,7%,-5%[1.46 µM],-23%,18%,5
CCOc1ccc(NS(=O)(=O)c2ccc(NC(=O)C3CCCO3)cc2)cc1 (stereo unspecified),-27%,-23%,.,8.9µM*,-22%,3
Cc1noc(C)c1-c1cncnc1NCc1cccnc1,.,.,.,.,-15%,.
COc1ccc(OC)c(-c2cc(C(=O)Nc3c(C)nn(Cc4ccc(C)cc4)c3C)no2)c1,-30%,-19%[46.1 µM],-31%,4%[46.1 µM],?,-15
CCCCN=C1NN=C(c2ccc(C)c(C)c2)CS1,-8%,?,-12%,-26%,38%,64
CCc1ccc(/C(C)=N/NC(=O)c2ccccn2)cc1,.,.,.,.,43%,14
O=C(NCCCN1CCN(c2ccc(F)cc2)CC1)c1ccc2nc(Cc3ccccc3)oc2c1,-27%,.,-25%,-16%[46.1 µM],11µM*,?
COc1ccccc1CNC(=O)CC(c1ccc(F)cc1)N1Cc2ccccc2C1=O (stereo unspecified),-6%,.,-5%,-27%[46.1 µM],20%,-73*
Cc1cc(C)cc(N(CC(=O)NCCc2ccc(Cl)cc2)S(=O)(=O)c2c(C)noc2C)c1,-3%,8%[46.1 µM],-14%,-1%[46.1 µM],-16%,-2
COc1cc(C(=O)NC2CCN(C)CC2)ccc1Nc1ncc2c(n1)N(CCc1ccccc1)CCC(=O)N2C,?,1%,?,.,0%,-78*
CCOc1ccccc1NC(=O)Cn1c(=O)n(CCCC(=O)NCCOC)c(=O)c2cc(OC)c(OC)cc21,1%,5%[46.1 µM],-1%,-13%[46.1 µM],-6%,-3
